Test results reported in PubChem BioAssay (Tox21).
Results filed as inconclusive are left out. A call without a number means that no potency is given here. Calls of active or inactive are those of the source. Unless noted, calls follow the shape of the dose curve; as a rule, active = well fitted curve in the direction sought with a large enough effect in the repeat runs; inconclusive = weak or mixed curves; inactive = no such curve, though single readings can be large; an effect the other way counts as inactive or inconclusive.

How the values were obtained:
[1] = biological target: Aryl hydrocarbon receptor (Homo sapiens) (UniProt P35869); experiment: qHTS assay to identify small molecule that activate the aryl hydrocarbon receptor (AhR) signaling pathway (AID 743085);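 also: HG2L7.5c1 human HepG2 liver cells with stably integrated DRE-driven firefly reporter; series mostly up to about 70 µM; nearly all actives have a fitted effect of over 15% in size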
In short: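 Reporter assay in engineered HepG2 line HG2L7.5c1, whose plasmid carries twenty dioxin responsive elements upstream of firefly luciferase. Treatment lasted 24 h at 37C; ONE-Glo luminescence gauged induction.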

[2] = qHTS assay to identify small molecule that activate the aryl hydrocarbon receptor (AhR) signaling pathway - cell viability counter screen (AID 743086);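 also: HepG2 liver cells carrying the AhR DRE luciferase reporter; series mostly up to about 70 µM; nearly all actives have a fitted effect of over 45% in size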
In short: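 HepG2-AhR-luc (HG2L7.5c1) cells, 4000/well, treated 24 h at 37 C with compound; viability measured as CellTiter-Fluor fluorescence after 30 min in the same wells as the luciferase read.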

[3] = biological target: Peroxisome proliferator-activated receptor gamma (Homo sapiens) (UniProt P37231); experiment: qHTS assay to identify small molecule agonists of the peroxisome proliferator-activated receptor gamma (PPARg) signaling pathway (AID 743094; active = well fitted activation curve with a large enough effect in the signal ratio in the repeat runs, not every such curve was filed as active; the % refers to the signal ratio)
In short: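 Fluorescence-based beta-lactamase readout in HEK293H PPARg UAS-bla cells after 17 h compound exposure (37C) and 1 h B/G FRET substrate incubation at room temperature.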

[4] = biological target: Peroxisome proliferator-activated receptor gamma (Homo sapiens) (UniProt P37231); experiment: qHTS assay to identify small molecule antagonists of the peroxisome proliferator-activated receptor gamma (PPARg) signaling pathway (AID 743191; calls by dose curve; also: series mostly up to about 63 µM; nearly all actives have a fitted effect of over 30% in size)
In short: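 GeneBLAzer PPARg UAS-bla HEK293H cells, 5 h post-plating, exposed to compounds 17 h at 37C. LiveBLAzer B/G FRET substrate added for 1 h at room temperature; beta-lactamase reporter read by fluorescence intensity.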

[5] = qHTS assay for small molecule agonists of the antioxidant response element (ARE) signaling pathway (AID 743202; active = well fitted activation curve with a large enough effect in the signal ratio in the repeat runs, not every such curve was filed as active; the % refers to the signal ratio)
In short: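 HepG2 ARE-bla reporter line, 2,000 cells/well; 5 h preincubation 37 C/5% CO2; compound (DMSO) 16 h 37 C; B/G FRET substrate 2 h RT; fluorescence intensity.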

[6] = qHTS assay for small molecule activators of the heat shock response signaling pathway - cell viability counter screen (AID 743209); also: nearly all actives have a fitted effect of over 50% in size; also: potency is read from the fitted curve at half-maximal effect
In short: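 To flag cytotoxic compounds, HSE-bla HeLa cells plated at 1500 cells/well were dosed for 5 h at 37 C, followed by the reporter FRET read and then CellTiter-Glo, with luminescence recorded 30 min after reagent addition.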

[7] = qHTS assay for small molecule activators of the heat shock response signaling pathway (AID 743210; active = well fitted activation curve with a large enough effect in the signal ratio in the repeat runs, with a control signal flat, not every such curve was filed as active; the % refers to the signal ratio;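 also: HeLa cells with beta-lactamase reporter driven by heat shock elements; series mostly up to about 63 µM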)
In short: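 Beta-lactamase reporter read-out: FRET substrate fluorescence after 2.5 h at RT, following 5 h compound treatment at 37 C of HeLa cells carrying HSE-driven bla reporter; quantitative HTS format.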

[8] = biological target: Peroxisome proliferator-activated receptor delta (Homo sapiens) (UniProt Q03181); experiment: qHTS assay to identify small molecule agonists of the peroxisome proliferator-activated receptor delta (PPARd) signaling pathway (AID 743212; calls by dose curve)
In short: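 Read-out: beta-lactamase FRET fluorescence after 2 h room-temperature incubation with LiveBLAzer B/G substrate. Cells were HEK293H carrying a UAS-bla reporter for PPARd, treated at 37 C with DMSO-dissolved compounds.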

[9] = qHTS assay to identify small molecule antagonists of the peroxisome proliferator-activated receptor delta (PPARd) signaling pathway - cell viability counter screen (AID 743213); also: nearly all actives have a fitted effect of over 50% in size
In short: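 PPARd-bla HEK293H cells (3000/well) got compound plus 300 nM L165041 agonist for 17 h at 37 C. Viability in the same wells came from CellTiter-Glo luminescence after 30 min at room temperature.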

[10] = biological target: Peroxisome proliferator-activated receptor delta (Homo sapiens) (UniProt Q03181); experiment: qHTS assay to identify small molecule antagonists of the peroxisome proliferator-activated receptor delta (PPARd) signaling pathway (AID 743215; active = well fitted inhibition curve with a large enough effect in the signal ratio in the repeat runs, not every such curve was filed as active; the % refers to the signal ratio;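 also: cells stimulated with agonist L165041 at 300 nM final during compound exposure; series mostly up to about 62 µM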)
In short: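 Screen format: qHTS, antagonist mode. HEK293H PPARd-bla cells received compound and 300 nM L165041 (final), 17 h, 37 C. Beta-lactamase detected via FRET substrate fluorescence, 2 h, room temperature.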

[11] = qHTS assay to identify small molecule agonists of the farnesoid-X-receptor (FXR) signaling pathway - cell viability counter screen (AID 743218); also: nearly all actives have a fitted effect of over 45% in size
In short: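 Same-well cytotoxicity check on FXR-UAS-bla HEK 293T cells: 5 h attachment, 16 h compound at 37 C, CellTiter-Glo luminescence read at room temperature after 30 min.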

[12] = qHTS assay to identify small molecule antagonists of the farnesoid-X-receptor (FXR) signaling pathway - cell viability counter screen (AID 743221; active = well fitted cell-killing curve with a large enough effect in the repeat runs, not every such curve was filed as active; also: nearly all actives have a fitted effect of over 50% in size)
In short: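 CellTiter-Glo, 30 min RT, luminescence; same wells as the LiveBLAzer FRET read. Cells: FXR-UAS-bla HEK 293T. Treatment: compound with chenodeoxycholic acid 50 uM final, 16 h at 37 C.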

[13] = biological target: Vitamin D3 receptor (Homo sapiens) (UniProt P11473); experiment: qHTS assay to identify small molecule agonists of the vitamin D receptor (VDR) signaling pathway (AID 743222; calls by dose curve)
In short: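 Using LiveBLAzer B/G FRET detection, agonism was scored in VDR-bla cells exposed overnight (16 h, 37C) to DMSO-dissolved compounds; substrate incubation was 2 h at room temperature.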

[14] = biological target: Vitamin D3 receptor (Homo sapiens) (UniProt P11473); experiment: qHTS assay to identify small molecule antagonists of the vitamin D receptor (VDR) signaling pathway (AID 743223; active = well fitted inhibition curve with a large enough effect in the signal ratio in the repeat runs, not every such curve was filed as active; the % refers to the signal ratio)
In short: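 After VDR-bla cells are plated and left 4 h at 37C, DMSO-dissolved compounds and 3 nM (final) calcitriol agonist are added. Incubation continues 16 h at 37C; FRET beta-lactamase substrate then develops 2 h at room temperature.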

[15] = qHTS assay to identify small molecule antagonists of the peroxisome proliferator-activated receptor gamma (PPARg) signaling pathway - cell viability counter screen (AID 743194); also: nearly all actives have a fitted effect of over 55% in size
In short: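 Cytotoxicity counter screen in PPARg-bla HEK293H cells, same wells as reporter assay. Compounds plus 50 nM rosiglitazone (final) for 17 h at 37 C, then viability read by CellTiter-Glo luminescence.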

[16] = qHTS assay for small molecule agonists of the antioxidant response element (ARE) signaling pathway - cell viability counter screen (AID 743203; calls by dose curve; also: nearly all actives have a fitted effect of over 55% in size)
In short: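 Parallel cytotoxicity read-out for the ARE-bla screen: HepG2 reporter cells, 16 hrs with compounds, then CellTiter-Glo luminescence.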

[17] = qHTS assay to identify small molecule agonists of the peroxisome proliferator-activated receptor delta (PPARd) signaling pathway - cell viability counter screen (AID 743211); also: nearly all actives have a fitted effect of over 55% in size
In short: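 Multiplexed format: after the 2 h room-temperature LiveBLAzer B/G FRET step, CellTiter-Glo was added to the same wells. Luminescence after 30 min gave cell viability; compound exposure was 17 h at 37C.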

[18] = biological target: Bile acid receptor (Homo sapiens) (UniProt Q96RI1); experiment: qHTS assay to identify small molecule antagonists of the farnesoid-X-receptor (FXR) signaling pathway (AID 743217; active = well fitted inhibition curve with a large enough effect in the signal ratio in the repeat runs, not every such curve was filed as active; the % refers to the signal ratio)
In short: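 Quantitative HTS, beta-lactamase reporter format: FXR-UAS-bla HEK 293T cells co-treated 16 h at 37 °C with compounds and 50 uM final chenodeoxycholic acid, then read by B/G FRET fluorescence.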

[19] = qHTS assay to identify small molecule agonists of the vitamin D receptor (VDR) signaling pathway - cell viability counter screen (AID 743224); also: series mostly up to about 63 µM; nearly all actives have a fitted effect of over 50% in size
In short: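 Counter screen for cytotoxicity: VDR-bla cells at 2,000 cells/well, 16 h compound exposure, then CellTiter-Glo luminescence after the beta-lactamase measurement.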

[20] = biological target: Bile acid receptor (Homo sapiens) (UniProt Q96RI1); experiment: qHTS assay to identify small molecule agonists of the farnesoid-X-receptor (FXR) signaling pathway (AID 743220; active = well fitted activation curve with a large enough effect in the signal ratio in the repeat runs, not every such curve was filed as active; the % refers to the signal ratio)
In short: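 FXR-UAS-bla HEK 293T cells carrying a UAS-driven beta-lactamase reporter were plated for 5 h at 37C/5% CO2, then exposed to DMSO-dissolved Tox21 10K compounds for 16 h at 37C. A LiveBLAzer B/G FRET substrate was loaded for 2 h at room temperature before fluorescence reading.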

Chain of Peroxisome proliferator-activated receptor gamma (Homo sapiens) (P37231 whole entry, looked up): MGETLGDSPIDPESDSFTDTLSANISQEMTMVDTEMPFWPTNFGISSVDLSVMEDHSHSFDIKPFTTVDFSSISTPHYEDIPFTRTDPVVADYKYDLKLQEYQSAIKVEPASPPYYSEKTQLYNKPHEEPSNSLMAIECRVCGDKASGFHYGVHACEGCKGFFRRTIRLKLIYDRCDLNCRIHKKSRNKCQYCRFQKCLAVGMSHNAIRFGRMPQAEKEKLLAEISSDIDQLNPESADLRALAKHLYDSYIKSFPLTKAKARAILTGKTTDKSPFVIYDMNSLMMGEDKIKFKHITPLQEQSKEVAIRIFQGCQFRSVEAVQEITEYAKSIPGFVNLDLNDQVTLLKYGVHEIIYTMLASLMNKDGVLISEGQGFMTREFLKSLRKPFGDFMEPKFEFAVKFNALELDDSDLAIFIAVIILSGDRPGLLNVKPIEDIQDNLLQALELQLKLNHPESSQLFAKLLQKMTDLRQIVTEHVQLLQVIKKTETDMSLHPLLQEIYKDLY
Chain of Aryl hydrocarbon receptor (Homo sapiens) (P35869 whole entry, looked up): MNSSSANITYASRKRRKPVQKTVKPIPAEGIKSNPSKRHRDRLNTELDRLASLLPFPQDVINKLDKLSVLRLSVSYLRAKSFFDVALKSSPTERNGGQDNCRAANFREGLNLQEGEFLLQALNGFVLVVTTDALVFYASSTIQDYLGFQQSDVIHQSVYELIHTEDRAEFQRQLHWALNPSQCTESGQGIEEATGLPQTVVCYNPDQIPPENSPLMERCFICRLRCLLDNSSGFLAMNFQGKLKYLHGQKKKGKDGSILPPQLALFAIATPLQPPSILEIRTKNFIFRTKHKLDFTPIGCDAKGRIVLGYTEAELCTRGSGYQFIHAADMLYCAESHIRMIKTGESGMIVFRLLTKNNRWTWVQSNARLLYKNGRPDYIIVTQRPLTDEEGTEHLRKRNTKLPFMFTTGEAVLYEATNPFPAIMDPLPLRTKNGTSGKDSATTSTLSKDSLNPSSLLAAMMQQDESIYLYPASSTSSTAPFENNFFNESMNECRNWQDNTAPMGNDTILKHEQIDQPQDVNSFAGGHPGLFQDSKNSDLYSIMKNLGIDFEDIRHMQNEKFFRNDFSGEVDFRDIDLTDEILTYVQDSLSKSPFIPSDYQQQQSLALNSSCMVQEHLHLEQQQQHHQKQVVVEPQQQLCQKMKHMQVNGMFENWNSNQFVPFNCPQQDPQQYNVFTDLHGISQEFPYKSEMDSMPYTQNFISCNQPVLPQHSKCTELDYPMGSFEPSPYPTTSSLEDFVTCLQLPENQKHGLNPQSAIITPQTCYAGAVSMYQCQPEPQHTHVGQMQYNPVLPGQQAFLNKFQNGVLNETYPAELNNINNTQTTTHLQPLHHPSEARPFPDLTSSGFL
Chain of Peroxisome proliferator-activated receptor delta (Homo sapiens) (Q03181 whole entry, looked up): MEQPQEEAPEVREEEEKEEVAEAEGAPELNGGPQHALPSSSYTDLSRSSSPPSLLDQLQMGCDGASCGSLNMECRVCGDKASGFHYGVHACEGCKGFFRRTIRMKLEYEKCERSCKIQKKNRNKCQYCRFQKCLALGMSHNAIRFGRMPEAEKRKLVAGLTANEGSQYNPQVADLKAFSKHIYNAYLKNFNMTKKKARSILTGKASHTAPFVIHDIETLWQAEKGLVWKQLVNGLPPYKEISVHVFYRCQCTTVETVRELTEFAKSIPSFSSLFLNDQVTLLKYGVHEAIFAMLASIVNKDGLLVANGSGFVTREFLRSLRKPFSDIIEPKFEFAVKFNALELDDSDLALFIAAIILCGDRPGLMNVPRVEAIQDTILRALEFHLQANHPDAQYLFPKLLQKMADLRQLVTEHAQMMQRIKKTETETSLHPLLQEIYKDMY
Chain of Bile acid receptor (Homo sapiens) (Q96RI1 whole entry, looked up): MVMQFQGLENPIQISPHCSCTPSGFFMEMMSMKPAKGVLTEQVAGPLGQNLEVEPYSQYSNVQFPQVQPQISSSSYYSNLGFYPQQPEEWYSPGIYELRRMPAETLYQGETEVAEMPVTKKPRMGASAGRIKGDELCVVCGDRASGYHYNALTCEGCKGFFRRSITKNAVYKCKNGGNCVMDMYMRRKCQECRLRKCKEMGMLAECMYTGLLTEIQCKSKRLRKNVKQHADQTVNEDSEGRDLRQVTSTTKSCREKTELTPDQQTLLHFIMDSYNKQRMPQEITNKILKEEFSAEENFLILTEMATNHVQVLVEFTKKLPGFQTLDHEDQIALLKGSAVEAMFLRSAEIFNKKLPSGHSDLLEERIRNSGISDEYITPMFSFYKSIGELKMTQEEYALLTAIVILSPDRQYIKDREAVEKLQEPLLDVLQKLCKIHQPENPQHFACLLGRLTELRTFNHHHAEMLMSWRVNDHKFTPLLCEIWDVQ
Chain of Vitamin D3 receptor (Homo sapiens) (P11473 whole entry, looked up): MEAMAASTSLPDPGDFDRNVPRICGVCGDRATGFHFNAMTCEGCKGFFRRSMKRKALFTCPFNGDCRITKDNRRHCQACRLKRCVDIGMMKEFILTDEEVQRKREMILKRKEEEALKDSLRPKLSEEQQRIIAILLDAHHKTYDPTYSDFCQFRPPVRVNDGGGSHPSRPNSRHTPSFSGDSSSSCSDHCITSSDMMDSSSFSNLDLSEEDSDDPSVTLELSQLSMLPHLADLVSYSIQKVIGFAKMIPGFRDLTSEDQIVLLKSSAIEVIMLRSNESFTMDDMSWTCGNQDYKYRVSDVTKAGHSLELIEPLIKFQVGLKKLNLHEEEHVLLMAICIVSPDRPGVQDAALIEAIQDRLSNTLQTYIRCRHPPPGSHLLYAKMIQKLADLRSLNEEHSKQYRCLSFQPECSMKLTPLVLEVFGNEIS

SMILES | Potency [1] | Potency [2] | outcome [3] | Potency [4] | Potency [5] | Potency [6] | Potency [7] | outcome [8] | Potency [9] | Potency [10] | Potency [11] | Potency [12] | outcome [13] | outcome [14] | Potency [15] | Potency [16] | Potency [17] | outcome [18] | Potency [19] | Potency [20]
COc1ccc(C2C(=O)c3ccccc3C2=O)cc1 | inactive | inactive | inactive | inactive | inactive | inactive | inactive | inactive | inactive | inactive | inactive | inactive | inactive | inactive | – | – | – | – | – | –
CC(=O)OCC1=C(C(=O)O)N2C(=O)[C@@H](NC(=O)CSc3ccncc3)[C@H]2SC1 | inactive | inactive | inactive | inactive | – | inactive | inactive | inactive | inactive | – | inactive | inactive | – | – | inactive | inactive | inactive | inactive | inactive | –
C=Cc1ccc(OC(C)=O)cc1 | inactive | inactive | inactive | inactive | – | inactive | inactive | inactive | inactive | inactive | inactive | inactive | inactive | inactive | inactive | inactive | inactive | – | inactive | –
C=CC(=O)O | inactive | inactive | inactive | inactive | – | – | – | inactive | inactive | inactive | inactive | inactive | inactive | inactive | inactive | inactive | inactive | – | inactive | –
O=C(NC(Cc1cc(=O)[nH]c2ccccc12)C(=O)O)c1ccc(Cl)cc1 (stereo not given) | inactive | inactive | inactive | inactive | inactive | – | inactive | – | inactive | – | inactive | inactive | inactive | – | inactive | inactive | inactive | – | inactive | –
CCCCCCCC/C=C\CCCCCCCC(=O)OCCO | inactive | inactive | inactive | inactive | – | 64.9 µM (active) | – | – | inactive | inactive | inactive | – | – | – | inactive | inactive | inactive | – | inactive | –
CC(C)(C)CCCCCCOC(=O)c1ccccc1C(=O)OCCCCCCC(C)(C)C | inactive | inactive | inactive | inactive | – | inactive | inactive | inactive | – | inactive | inactive | inactive | inactive | inactive | inactive | inactive | inactive | inactive | inactive | –
COC(=O)CC(C(C)=O)C(=O)OC (stereo not given) | inactive | inactive | inactive | – | – | inactive | inactive | inactive | – | inactive | inactive | inactive | inactive | – | inactive | inactive | – | inactive | inactive | inactive
CC(C)OC(=O)c1ccccc1C(=O)OC(C)C | inactive | inactive | inactive | – | inactive | – | inactive | inactive | inactive | inactive | – | inactive | inactive | inactive | inactive | inactive | inactive | inactive | inactive | inactive
COc1ccc(CCN(C)CCCN2CCc3cc(OC)c(OC)cc3CC2=O)cc1OC | inactive | inactive | inactive | – | inactive | inactive | – | inactive | inactive | inactive | inactive | – | – | – | inactive | inactive | inactive | – | inactive | –
CC(=O)C(C)=O | inactive | inactive | inactive | – | inactive | inactive | inactive | inactive | inactive | inactive | inactive | inactive | inactive | inactive | inactive | inactive | inactive | inactive | inactive | inactive
Cc1c[nH]c2ccccc12 | inactive | inactive | inactive | – | – | inactive | inactive | inactive | inactive | inactive | inactive | – | – | – | inactive | inactive | – | – | inactive | –
